Assay results as given in the supplement of paper PMC8183993.
Several values for one entry are separate records, joined by “and”; a condition that tells them apart may be missing. Equal values may be shown once. Where a name gives a salt, the structure may show the parent alone. ± gives the standard deviation of the averaged measurements. Whole data set: some 3,200 compounds, median “nuclei count (viability) relative to DMSO” near 99, cut for the lowest 2% near 16. Only a selection was taken, and the lowest values are over-represented in it overall.

What follows are compounds tested on U2OS (assay: nuclei count (viability) relative to DMSO (% of DMSO); higher = more viable cells). Settings: 10 µM; 24 h.
Method: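 Primary image-based screen in U2OS cells: compounds at 10 uM for 24 h, then a 1 h o-propargyl-puromycin (OPP) pulse, click labelling, and high-throughput microscopy. Mean cytoplasmic OPP intensity and nuclei count were normalised to DMSO wells within each plate (DMSO = 100) and averaged over triplicate plates.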
Compound `C/C=C1\NC(=O)[C@H]2CSSCC/C=C/[C@H](CC(=O)N[C@H](C(C)C)C(=O)N2)OC(=O)[C@H](C(C)C)NC1=O` [Romidepsin (FK228 ,depsipeptide)] has a nuclei count of 8.81.
With `CC#CCOC(=O)C1=CCCN(C)C1` [Arecaidine but-2-ynyl ester tosylate] the nuclei count was 101.
`CNC(=O)c1cc(Oc2ccc(NC(=O)Nc3cc(C(C)(C)C)nn3-c3ccc4ncccc4c3)c(F)c2)ccn1` [DCC-2036 (Rebastinib)] was tested, and the nuclei count was 70.1.
In the case of `NC(=O)c1ccncc1` [Isonicotinamide], the nuclei count is reported as 99.6.
For `O=C(/C=C/c1ccc2ccccc2n1)c1ccncc1`, the nuclei count was 11.3.
In the case of `C=CC(=O)c1ccc2ccccc2c1`, the nuclei count is reported as 105.
`COC(=O)C1=C(C)NC(C)=C(C(=O)OCCSc2ccccc2)C1C` (stereo not drawn) gave a nuclei count of 97.8.
`CCS(=O)(=O)N1CCC[C@@H]2CN3CCc4cc(OC)ccc4[C@@H]3C[C@@H]21` was tested, and the nuclei count was 101.
`CC1=CC(=O)c2ccccc2C1=O` [Menadione] showed a nuclei count of 54.1.
`O=C1c2ccccc2C(=O)c2c1ccc(O)c2O` [Alizarin] gave a nuclei count of 89.7.
In the case of `CC[C@H](C)[C@H](N)C1=N[C@H](C(=O)N[C@@H](CC(C)C)C(=O)N[C@H](CCC(=O)[O-])C(=O)N[C@H](C(=O)N[C@H]2CCCCNC(=O)[C@H](CC(N)=O)NC(=O)[C@@H](CC(=O)[O-])NC(=O)[C@H](Cc3cnc[nH]3)NC(=O)[C@@H](Cc3ccccc3)NC(=O)[C@H]([C@@H](C)CC)NC(=O)[C@@H](CCCN)NC2=O)[C@@H](C)CC)CS1.[Zn+2]` [Bacitracin zinc], the nuclei count is reported as 109.
Compound `CC(C)NCC(O)COc1ccc(COCCOC(C)C)cc1` (racemic) [(±)-Bisoprolol hemifumarate] has a nuclei count of 102.
In the case of `C[C@H](NC(=O)/C(C#N)=C/c1ccc(O)c(O)c1)c1ccccc1` [Tyrphostin B44, (+) enantiomer], the nuclei count is reported as 93.4.
In the case of `N#C/C(=C\c1ccc(O)c(O)c1)C(=O)NCc1ccccc1`, the nuclei count is reported as 102 and 98.5.
For `N#C/C(=C\c1ccc(O)c(O)c1)C(=O)Nc1ccccc1`, the nuclei count was 83.4.
`CCC[C@H](NC(=O)/C(C#N)=C/c1cccc(Br)n1)c1ccccc1` showed a nuclei count of 5.45.
For `C[C@H](NC(=O)/C(C#N)=C/c1cccc(Br)n1)c1ccccc1`, the nuclei count was 7.49 ± 1.2.
In the case of `CC(C)c1cccc(=O)c(O)c1` [Hinokitiol], the nuclei count is reported as 87.3.
Compound `CCC(C)[C@H](NS(=O)(=O)c1cccc2ccccc12)C(=O)N[C@H](C=O)Cc1c[nH]c2ccccc12` (stereo partly drawn) has a nuclei count of 90.3.
With `CNC(=O)CN(CCN(CCN(CC(=O)O)CC(=O)NC)CC(=O)O)CC(=O)O.O.[Gd]` [Gadodiamide (Omniscan)] the nuclei count was 101.
`Cc1ccccc1C(=O)Nc1ccc(C(=O)N2CCCC(N(C)C)c3ccccc32)cc1` (stereo not drawn) [Mozavaptan] gave a nuclei count of 41.2.
`N[C@@H](CS(=O)O)C(=O)O` [L-Cysteinesulfinic acid] showed a nuclei count of 102.
`CC1=NN(c2ccc(C)c(C)c2)C(=O)/C1=N\Nc1cccc(-c2cccc(C(=O)O)c2)c1O` was tested, and the nuclei count was 98.3.
`C=CC(=O)Nc1ccc2ncnc(Nc3cccc(Br)c3)c2c1` gave a nuclei count of 79.2 ± 4.8.
`C=CC(=O)Nc1cccc(Oc2nc(Nc3ccc(N4CCN(C)CC4)cc3)ncc2Cl)c1` showed a nuclei count of 6.24.
With `CCC(=O)Nc1cccc(Oc2nc(Nc3ccc(N4CCN(C)CC4)cc3OC)ncc2Cl)c1` the nuclei count was 94.6.
With `C=CC(=O)Nc1cccc(Nc2nc(Nc3ccc(Oc4ccnc(C(=O)NC)c4)cc3)ncc2F)c1` the nuclei count was 63.4.
With `C=CC(=O)Nc1cccc(Sc2nc(Nc3ccc(N4CCN(C)CC4)cc3)ncc2Cl)c1` the nuclei count was 13.6.
`C=CC(=O)Nc1cccc(Oc2nc(Nc3ccc(N4CCN(C)CC4)cc3OC)ncc2Cl)c1` showed a nuclei count of 107.
For `NC1CCN(c2cccc(Cl)n2)CC1`, the nuclei count was 103.
With `COC(=O)C1=C(C)NC(C)=C(C(=O)NCCCN2CCC(c3ccccc3)(c3ccccc3)CC2)C1c1ccc([N+](=O)[O-])cc1` (stereo not drawn) the nuclei count was 55.1.
`O=C(O)CCc1ccc(NCc2cccc(Oc3ccccc3)c2)cc1` showed a nuclei count of 90.2.
In the case of `COC(C)(C)CCCC(C)C/C=C/C(C)=C/C(=O)O` (stereo not drawn) [Methoprene acid], the nuclei count is reported as 105.
`COc1ccc(CN2C(=O)C(=O)c3cc(OC(F)(F)F)ccc32)cc1` was tested, and the nuclei count was 17.3.
`O=[N+]([O-])c1ccc2c(c1)S(=O)(=O)C=C2` [Stattic] showed a nuclei count of 14.1.
Work on `O=C1Nc2ccc([N+](=O)[O-])cc2C1=O` [5-Nitroisatin] yielded a nuclei count of 99.
For `CS(=O)(=O)Nc1ccc([N+](=O)[O-])cc1Oc1ccccc1` [Nimesulide], the nuclei count was 103 ± 6.9.
With `CCCC[P+](CCCC)(CCCC)Cc1ccc(NC(=O)C(Cc2ccc3ccccc3c2)NC(=NC2CCCCC2)NC2CCCCC2)cc1` (stereo not drawn) the nuclei count was 94.1.
In the case of `CC(C)C[C@H](NC(=O)[C@@H](O)[C@H](N)Cc1ccccc1)C(=O)O` [Bestatin], the nuclei count is reported as 94.4.
`CC(C)C[C@H](NC(=O)[C@H](Cc1ccccc1)NC(=O)c1cnccn1)B(O)O` [Bortezomib (Velcade)] gave a nuclei count of 7.65.
In the case of `Nc1nc(NCCc2ccc(O)cc2)nc2nc(-c3ccco3)nn12`, the nuclei count is reported as 114.
Work on `CCCOc1ccn2c(C(C)=O)cc(-c3ccccc3S(C)(=O)=O)c2c1` yielded a nuclei count of 96.4.
With `Cc1cc(=O)n(C)c2cc(N3C(=O)CC[C@H](NS(=O)(=O)CC(C)C)[C@H]3c3ccc(Cl)cc3)ccc12` the nuclei count was 104.
With `COCCCN1CCC(NC(=O)c2cc(Cl)c(N)c3c2OCC3)CC1` [Prucalopride] the nuclei count was 103.
In the case of `O=C1NCCN1c1ncc([N+](=O)[O-])s1` [Niridazole], the nuclei count is reported as 90.4.
For `O=c1[nH]nc(Sc2ncc([N+](=O)[O-])s2)n1-c1ccc2c(c1)OCCO2`, the nuclei count was 6.42 ± 2.8.
Work on `O=c1nc2ccccc2c2n1CC(CN1CCN(c3ccccc3)CC1)N2` (stereo not drawn) yielded a nuclei count of 100.
`COc1cc2c(cc1OC)CN(CCc1ccc(NC(=O)c3cc(OC)c(OC)cc3NC(=O)c3cnc4ccccc4c3)cc1)CC2` [Tariquidar] was tested, and the nuclei count was 96.8.
In the case of `CCCCC/C=C/C=C1/C(=O)C=C[C@@H]1C/C=C\CCCC(=O)O` [15-Deoxy-D12,14-prostaglandin J2], the nuclei count is reported as 85.6.
With `O=C(Nc1ccccc1-c1cn2c(CN3CCNCC3)csc2n1)c1cnc2ccccc2n1` the nuclei count was 12.2.
Work on `O=[N+]([O-])c1cccc2c(Br)[nH]nc12` [3-Bromo-7-nitroindazole] yielded a nuclei count of 102.
In the case of `CCC(=O)OCN1C(=O)C=CC1=O`, the nuclei count is reported as 109.
For `CN(CCOc1ccc(-c2ccc3c(c2)OCO3)cc1C(C)(C)C)CC(=O)O`, the nuclei count was 98.
With `COC(=O)[C@H](Cc1ccccc1)NC(=O)[C@@H](N)CC(=O)O` [Aspartame] the nuclei count was 108.
`COC[C@H](NC(=O)c1cnc(C)s1)C(=O)N[C@@H](COC)C(=O)N[C@@H](Cc1ccccc1)C(=O)[C@@]1(C)CO1` [Oprozomib (ONX 0912)] showed a nuclei count of 11.1.
Compound `O=C(CCc1ccc(O)cc1)c1c(O)cc(O)cc1O[C@@H]1O[C@H](CO)[C@@H](O)[C@H](O)[C@H]1O` [Phlorizin (Phloridzin)] has a nuclei count of 82.5.
`Oc1cc2c(c(Cl)c1O)CCNCC2c1ccccc1` (stereo not drawn) gave a nuclei count of 91.2.
Work on `O=C1CCc2c(ccc3ccccc23)O1` [Splitomicin] yielded a nuclei count of 104 ± 5.1.
`CC(NC(=O)C(Cc1ccccc1)NC(=O)OCc1ccccc1)C(=O)CF` (stereo not drawn) gave a nuclei count of 95.
In the case of `CCCC[C@@H](C=O)NC(=O)[C@H](CC(C)C)NC(=O)OCc1ccccc1` [Calpeptin], the nuclei count is reported as 102 ± 1.9.
For `CC(C)C[C@@H](C=O)NC(=O)[C@H](CC(C)C)NC(=O)[C@H](CC(C)C)NC(=O)OCc1ccccc1`, the nuclei count was 10.9 and 7.59.
Compound `CC1C(=O)OC2C(O)C34C5CC(C(C)(C)C)C36C(OC(=O)C6O)OC4(C(=O)O5)C12O` (stereo not drawn) [Ginkgolide B] has a nuclei count of 95.
Work on `NCCCCCc1c[nH]cn1` [Impentamine dihydrobromide] yielded a nuclei count of 90.5.
`CN(Cc1ccccc1)C(=O)[C@H](Cc1ccc2ccccc2c1)NC(=O)[C@@H]1CCCN1C(=O)Nc1ccccc1[N+](=O)[O-]` was tested, and the nuclei count was 100.
Work on `OC(c1cc(C(F)(F)F)nc2c(C(F)(F)F)cccc12)C1CCCCN1` (stereo not drawn) [Mefloquine hydrochloride] yielded a nuclei count of 10.7.
`Oc1ccc(OC2CCCCO2)cc1` (stereo not drawn) [Deoxyarbutin] showed a nuclei count of 91.1.
For `COC(=O)[C@@H]1CC2=CC(=O)CC[C@]2(C)[C@@]23O[C@@H]2C[C@@]2(C)[C@@H](CC[C@@]24CCC(=O)O4)[C@H]13` [Eplerenone], the nuclei count was 104 ± 3.6.
`CC(C)Oc1cc(Nc2nc(N[C@@H](C)c3ccc(F)cn3)ncc2Cl)n[nH]1` showed a nuclei count of 52.7.
Compound `Cc1cc(Nc2ncc(Cl)c(Nc3ccccc3S(=O)(=O)C(C)C)n2)c(OC(C)C)cc1C1CCNCC1` [Ceritinib (LDK378)] has a nuclei count of 14.7.
With `Cc1cccc(C)c1NC(=O)C[N+](C)(C)C` the nuclei count was 106.
With `CCn1nnc2c(N3CCOCC3)nc(-c3ccc(NC(=O)Nc4ccc(C(=O)N5CCN(C)CC5)cc4)cc3)nc21` the nuclei count was 77.7.
For `CC(C)c1ccc(Cn2ccc3c4c(N)nc(NC5CC5)nc4ccc32)cc1`, the nuclei count was 29.3.
`Cc1c(NC(=O)N2CCOCC2)ccc2c1c1ccccc1n2C(C)C` was tested, and the nuclei count was 94.6.
`CC(C)C[C@H](NC(=O)CNC(=O)c1cc(Cl)ccc1Cl)B(O)O` gave a nuclei count of 9.55.
`CC(C)C[C@H](NC(=O)CNC(=O)c1cc(Cl)ccc1Cl)B1OC(=O)C(CC(=O)O)(CC(=O)O)O1` gave a nuclei count of 11.6.
In the case of `CC(C)C[C@H](NC(=O)[C@H](CCC(=O)O)NC(=O)CNC(=O)c1ccc(/C=C/C(=O)O)cc1)C(N)=O`, the nuclei count is reported as 97.5.
`N=C(N)c1ccc(N2CCN(C3CCN(CC(=O)O)CC3)CC2)cc1` showed a nuclei count of 104.
Work on `CCCC(=O)[O-].[Na+]` [Sodium butyrate] yielded a nuclei count of 89.2.
With `CC1=C(/C=C/C(C)=C/C=C/C(C)=C/C(=O)O)C(C)(C)CCC1O` (stereo not drawn) [4-Hydroxyretinoic acid] the nuclei count was 101.
With `NC(C(=O)O)c1ccc(C(=O)O)c(C(=O)O)c1` (racemic) the nuclei count was 102.
`COc1cccc(-c2cc(NCc3ccc4c(c3)OCO4)nc(N)n2)c1` showed a nuclei count of 19.1.
`COCC(=O)O[C@]1(CCN(C)CCCc2nc3ccccc3[nH]2)CCc2cc(F)ccc2[C@@H]1C(C)C` [Mibefradil dihydrochloride] showed a nuclei count of 81.7.
`CC(C)[C@H]1c2ccc(F)cc2CC[C@@]1(CCN(C)CCCc1nc2ccccc2[nH]1)OC(=O)C1CC1` [NNC 55-0396 dihydrochloride] gave a nuclei count of 10.5.
